Assay in all cases: PBM binding z-score (relative to random genomic background probes); higher = stronger binding; sequences stand for … in GC…GCGATTGACAGCGTAGAATGAAGG
Assay [1] concerns RARb homodimer (NR concentration 270 nM). The procedure, abridged:
(§1)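 Custom Agilent 4×180K protein-binding microarrays carried double-stranded probes. Their 34-nt variable regions held direct-repeat seeds, single-nucleotide variants, half-site ablations and random human genomic background sequences. Arrays were incubated 1 h with ligand-free nuclear receptor dimers in PBS pH 7.4, 2% milk, 0.02% Triton X-100, 1 mM DTT, 0.2 mg/mL BSA and 0.4 mg/ml salmon testes DNA. Antibodies against each partner (one per run) detected binding, and scanned fluorescence was regression-normalized. Binding z-scores use random background probes as reference.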

Assay [2] has as its system RARg:RXRa (NR concentration 270 nM, RXRa partner concentration 90 nM). The procedure, abridged: as §1
The subject of assay [3] is RARg homodimer (NR concentration 270 nM). The essentials:
as §1

Assay [4] relates to RXRa DBDmut IVT, anti-RXR (DBD mutation: RXRa K156A/R161A, NR concentration 90 nM). The essentials:
as §1

Assay [5] has as its system RXRa homodimer (NR concentration 180 nM). The essentials: as §1
In assay [6] the test system is THRa:RXRa (NR concentration 90 nM, RXRa partner concentration 90 nM). The essentials:
as §1

For assay [7], the system named is THRa homodimer (NR concentration 90 nM). The procedure, abridged: as §1
In assay [8] the test system is VDR homodimer (NR concentration 270 nM). The procedure, abridged: as §1

As for CAACCTAGGTCACAGAGGTCAAAGTCCGTGCGTA, the PBM binding z-score in assay [1] was found to be 5.82; in assay [2] it was 7.61; in assay [3], 7.92; in assay [4], 3.68; in assay [5] it was 8.52; in assay [6], 4.55. The results for the PBM binding z-score in assay [7] and in assay [8] were 3.1 and 7.57, respectively.
Take CTCGAAAGGTCGTGCTCAGGTGAATATACCAAAC: the PBM binding z-score was 3.06 in assay [1]; 5.46 in assay [2]; 4.17 in assay [3]; 2.45 in assay [4]; 5.01 in assay [5]; 4.38 in assay [6]. Besides, the PBM binding z-score in assay [7] turned out to be 1.6; in assay [8] it was 1.27.
As to ACTCGGAGGACAAAGGTCAGAGGTACGCCAGTGA, the PBM binding z-score in assay [1] turned out to be 4.58; in assay [2], 5.98; in assay [3], 5.03; in assay [4] it was 0.647; in assay [5], 5.39; in assay [6] it was 3.49. In addition, the PBM binding z-score in assay [7] is 0.633; in assay [8], 1.68.
Turning to GCTGCTAGGTCAACTGATGGTCAGATAAAGCTCG, the PBM binding z-score worked out at 3.52 in assay [1]; 5.33 in assay [2]; 5.41 in assay [3]; 1.79 in assay [4]; 3.01 in assay [5]; 2.9 in assay [6]. In addition, the PBM binding z-score in assay [7] amounted to 1.07; in assay [8], 0.346.
Take CCTAGTTGGTCAAGATCACACACGCTATAGGTAC: the PBM binding z-score in assay [1] came out at 0.785; in assay [2], 0.893; in assay [3], 1.22; in assay [4], 0.493; in assay [5], 0.581; in assay [6] it was 0.0913. Besides, the PBM binding z-score was 0.528 in assay [7] and 0.699 in assay [8].
Consider CGGCAAAGTTCAAGGTAACGTAACAGAAAGCAGC, for which the PBM binding z-score was 3.52 in assay [1]; 5.32 in assay [2]; 6.01 in assay [3]; 4.49 in assay [4]; 4.62 in assay [5]; 2.79 in assay [6]. For the same sequence, the PBM binding z-score in assay [7] was 0.581; in assay [8] it was 2.71.
For the sequence TGAATGAGGTTACAGATCAGGGAACGTGGCGTCG, the PBM binding z-score in assay [1] was 0.793; in assay [2] it was 1.89; in assay [3], 1.4; in assay [4], 0.394; in assay [5] it was 2.29; in assay [6] it was 2.67. The PBM binding z-score in assay [7] was found to be 0.836; in assay [8], 0.364.
Turning to CTACCAAGGTGAACAAGGTCGTTGGTTACTATTC, the PBM binding z-score in assay [1] turned out to be 2.16; in assay [2] it was 1.79; in assay [3] it was 1.29; in assay [4] it was 1.28; in assay [5] it was 1.87; in assay [6] it was 3.19. Moreover, the PBM binding z-score in assay [7] amounted to 1.81; in assay [8] it was 3.03.
Consider AGTCAAAGTTCAGGCCGAGGTAACGTAAAGCACG, for which the PBM binding z-score in assay [1] is 3.34; in assay [2], 5.07; in assay [3] it was 4.99; in assay [4] it was 3.1; in assay [5] it was 2.85; in assay [6], 3.78. Besides, the PBM binding z-score in assay [7] turned out to be 1.3; in assay [8], 2.53.
On to CGTCCAAGGTCAGAGAGGTCAGTAAATGCCGAGT, for which the PBM binding z-score was determined as 5.22 in assay [1]; 5.95 in assay [2]; 7.02 in assay [3]; 3.45 in assay [4]; 5.43 in assay [5]; 4.24 in assay [6]. Besides, the PBM binding z-score in assay [7] was 2.87; in assay [8], 5.99.
On to AATACAGGGTCACTAGGCTAGAGTAGGTACGAAT, for which the PBM binding z-score in assay [1] is 3.33; in assay [2], 4.95; in assay [3] it was 5.26; in assay [4], 2.71; in assay [5], 5.52; in assay [6], 3.35. Besides, the PBM binding z-score in assay [7] turned out to be 1.23; in assay [8], 2.2.
Turning to ACTATTAGTTGCGACGAGGGCAACCGATAGGTTG, the PBM binding z-score was found to be 0.942 in assay [1]; 0.259 in assay [2]; 0.489 in assay [3]; 0.4 in assay [4]; 0.472 in assay [5]; 1.09 in assay [6]. For the same sequence, the PBM binding z-score worked out at 0.3 in assay [7] and 0.643 in assay [8].
On to CAAACTCGGTCAAGAGGTCAAAGTCCGCTTCCCG, for which the PBM binding z-score was 5.17 in assay [1]; 7.26 in assay [2]; 6.13 in assay [3]; 2.01 in assay [4]; 6.42 in assay [5]; 3.9 in assay [6]. Moreover, the PBM binding z-score in assay [7] was 1.61; in assay [8], 3.72.
As for TAGCCTAGGTCATTCAGAGGCCAGTATAGAAAGC, the PBM binding z-score in assay [1] worked out at 3.33; in assay [2], 5.8; in assay [3] it was 4.01; in assay [4], 1.57; in assay [5], 2.87; in assay [6] it was 3.14. For the same sequence, the PBM binding z-score in assay [7] amounted to 0.653; in assay [8], 1.14.

The record behind these values is the supplement of paper PMC6555819.
